Assay results taken from PubChem BioAssay AID686999 (Broad Institute, 2013).
Measured potencies and affinities stand elsewhere. Results filed as inconclusive are left out. Active and inactive are the calls of the source.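 How the source made its calls: active means active in every separate test run, each with half-maximal potency at or under twice its top valid dose; inconclusive means the separate test runs give conflicting calls; inactive means inactive in every test run, including signal rising instead.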

Assay: Cryptococcus growth inhibition by alamar blue – cell lysis, cherry-picks, replicate tests, mechanism study for C. neoformans antifungal project, dose response (AID 686999)
Conditions: 72 h; series mostly up to 35 µM; activity change, negative = inhibition: at the top concentration

Activity change, negative = inhibition, inactive:
O=C(NC(=S)Nc1ccc(Br)cc1)C1CCC1 18.4%, S=C(NCCCc1ccccc1)Nc1ccccc1 22.7%, COC(=O)C1=C(C)N(CC(C)C)C(=S)NC1c1cccc(F)c1 (stereo unspecified) 10.4% [at 42 µM], COc1ccc(NC(=S)NCc2ccc(Cl)cc2)c(OC)c1 5.43%, Fc1ccccc1NC(=S)NCCc1cccc(Cl)c1 8.81%, O=C(NC(=S)Nc1cccc(F)c1)c1cccc([N+](=O)[O-])c1 19.7%, CO[C@H]1CN(C)C(=O)c2cc(NC(=O)C3CC3)ccc2OC[C@@H](C)N(Cc2cncnc2)C[C@H]1C 9.34%, COc1ccccc1NC(=S)NCc1ccc(Cl)cc1 17.9%, COc1ccccc1CNC(=S)NCc1ccc(Cl)cc1 15.5%, CCc1ccc(C(=O)NC(=S)NCc2cccnc2)cc1 6.98%, COc1cccc(NC(=S)N2CCC(Cc3ccccc3)CC2)c1 -12.5%, O=C(Cc1ccccc1)N[C@H]1C=C[C@@H](CC(=O)N2CCOCC2)O[C@@H]1CO 18.6%, COC(=O)C1=C(C)N(Cc2ccc(Cl)cc2)C(=S)NC1c1cccc(Cl)c1 (stereo unspecified) -14.1%, COC(=O)C1=C(C)N(Cc2ccc(F)cc2)C(=S)NC1c1cccc(Cl)c1 (stereo unspecified) 3.12%, CCOC(=O)NC(=S)Nc1ccc(C(C)(C)C)cc1Br -0.187%, COC(=O)C1=C(C)N(Cc2ccccc2)C(=S)N[C@H]1c1cccc(F)c1 9.11%, COCCN1C(=S)N[C@@H](c2ccccc2)C(C(=O)OC)=C1C 1.85% [at 42 µM], COc1ccc(CNC(=S)NCc2ccc(OC(C)C)cc2)cc1 13.2%, O=C(NC(=S)NCC1COc2ccccc2O1)c1ccc(Cl)cc1 (stereo unspecified) 22% [at 46 µM], O=C(NC(=S)Nc1cc(Cl)ccc1N1CCOCC1)c1ccccc1[N+](=O)[O-] 26.6%, CC(C)CC1(C)N=C(c2ccccc2)C(=S)N1 (stereo unspecified) 24.5%
